From PubChem BioAssay
IL-1B inflam inh: inhibitors of inflammasome signaling (IL-1 beta secretion); actives 4.7% (n = 360,000); THP-1 LPS/ATP IL-1B secretion, AlphaLISA, 16 h; hits give low values; AID 743279; activity change, % at 57.5 µM; in the data active = activity change below about -50%; inconclusive = mostly about -30% to -49%
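THP-1 cells pretreated 1 hr with compounds (up to 57.5 uM final), then stimulated with LPS (250 ng/mL final) plus ATP (1.25 mM final); secreted IL-1B measured by AlphaLISA after 16 hr, decreased signal indicating inhibition.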
DT40 TDP1 CPT: growth inhibition of DT40 Tdp1-/-;hTDP1 cells with camptothecin (screen for TDP1 inhibitors); Potency, µM (titrated, usually from 46.2 µM), most hits filed as inhibitors; actives 12% (n = 420,000); AID 686979; chicken DT40 Tdp1-/-;hTDP1 cells + 20 nM CPT, ATP luminescence, 48 h; note: nearly all actives have a fitted effect of over 55% in size
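Chicken DT40 Tdp1-/- cells complemented with human TDP1, 400 cells/well, exposed to compounds plus 20 nM camptothecin for at least 48 h at 37 C; viability read as ATP content by CellTiter-Glo luminescence.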
TGFb SMAD3 inh: TGF-b pathway inhibition | HepG2 CAGA-GFP TGF-b/SMAD3 reporter, GFP fluorescence, 18 h; TGF-beta stimulated, 500 pg/mL final | Potency, µM (top dose mostly 46.1 µM), most hits filed as inhibitors | actives 1.2% (n = 410,000) | AID 588855; note: nearly all actives have a fitted effect of over 65% in size
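Inhibition was scored as loss of TGF-beta-induced (500 pg/mL final, 18 hours, 37 degrees C) GFP in HEPG2 cells carrying a CAGA-GFP reporter, in DMEM with 1% FBS. Well GFP was summed per cell; Activity was normalised to unstimulated and stimulated DMSO wells, then concentration-response fitting.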
DT40 TDP1 no CPT: qHTS for Inhibitors of human tyrosyl-DNA phosphodiesterase 1 (TDP1): qHTS in cells in absence of CPT | DT40 Tdp1-/- hTDP1 cells, no CPT, ATP luminescence, 48 h | actives 15% (n = 420,000) | Potency, µM (top dose mostly 46.2 µM), actives largely listed as inhibitors; note: nearly all actives have a fitted effect of over 55% in size
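Seeded 400 DT40-hTDP1 cells/well (vehicle DMSO, no 20 nM CPT); pinned compounds; ≥48 hr at 37 °C; CellTiter-Glo luminescence as viability measure.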
TDP1 block: blocks human tyrosyl-DNA phosphodiesterase 1; Q9NUW8; recombinant TDP1, AlphaScreen DNA substrate cleavage; Potency, µM (top dose mostly 130 µM), usual class: inhibitors; actives 0.28% (n = 350,000); AID 485290; note: nearly all actives have a fitted effect of over 40% in size
Target sequence (Q9NUW8 whole entry, looked up): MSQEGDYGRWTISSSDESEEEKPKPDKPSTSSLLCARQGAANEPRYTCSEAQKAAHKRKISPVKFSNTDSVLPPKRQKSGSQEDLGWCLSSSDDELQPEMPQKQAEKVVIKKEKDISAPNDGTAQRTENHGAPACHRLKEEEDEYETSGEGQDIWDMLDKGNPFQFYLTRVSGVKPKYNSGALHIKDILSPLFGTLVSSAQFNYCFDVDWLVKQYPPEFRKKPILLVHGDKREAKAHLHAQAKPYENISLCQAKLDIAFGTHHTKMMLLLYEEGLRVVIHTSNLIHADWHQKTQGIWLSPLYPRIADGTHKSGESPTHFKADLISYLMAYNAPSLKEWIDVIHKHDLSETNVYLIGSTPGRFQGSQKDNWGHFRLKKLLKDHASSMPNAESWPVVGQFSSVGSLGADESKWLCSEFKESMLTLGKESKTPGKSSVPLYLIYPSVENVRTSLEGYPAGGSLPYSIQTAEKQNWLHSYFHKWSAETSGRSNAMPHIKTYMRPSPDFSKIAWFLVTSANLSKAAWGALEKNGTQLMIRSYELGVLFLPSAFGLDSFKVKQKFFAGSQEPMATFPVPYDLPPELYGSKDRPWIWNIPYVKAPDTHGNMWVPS
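Recombinant E. coli-expressed Tdp1 (1 nM) preincubated with compound 15 min at RT, then 5'-biotin/3'-phosphotyrosine-FITC DNA substrate (15 nM) added for 5 min. AlphaScreen beads (10 ug/ml) added, 10 min RT; tyrosine-FITC cleavage read as signal loss.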
HepG2 viability: HepG2 cytotoxicity, counter-screen for TGF-b inhibitors. actives 0.76% (n = 410,000). Potency, µM (series often up to 46.1 µM), usual class: cytotoxic. HepG2 CAGA-GFP viability, ATP luminescence, 18 h
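CellTiter-Glo luminescence gave cytotoxicity after 18 hours at 37 degrees C. The cells were HepG2 CAGA-GFP in 1% FBS DMEM, stimulated with 500 pg/mL TGF-beta after compound addition. %Activity was normalised to no-cell wells (complete cell-killing) and DMSO (no toxicity), and curves were fitted and classified.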
Of the large screens only hits and unclear results are named; the others gave an inactive call. Sampled rows, rich in hits. Any-hit rate of the full collection: about 19%. Unless noted, calls come from the whole dose curve; as a rule, active = well fitted curve in the direction sought with a large enough effect; inconclusive = small, poorly fitted or top-dose-only effect, or another doubt; inactive = no such curve, though single readings can be large; an effect the other way counts as inactive or inconclusive.

O=C(Nc1ccc2c(c1)CCCN2C(=O)c1ccccc1)c1ccccc1	DT40 TDP1 CPT inconclusive, DT40 TDP1 no CPT 14.6µM
COc1ccc(-c2cc(C(F)(F)F)nc(SCC(=O)NC(C)c3ccccc3)n2)cc1 (centres undefined)	DT40 TDP1 CPT inconclusive, DT40 TDP1 no CPT 15µM (no result: IL-1B inflam inh)
CC(C)(C)OC(=O)N1CCC(c2c(C(=O)NCC3CCN(C4CCCC4)C3)cnn2-c2ccccc2)CC1 (centres undefined)	DT40 TDP1 CPT inconclusive
COc1ccc(CCNC(=O)c2cc(C(=O)c3cc(Cl)ccc3O)cn(CCc3ccc(OC)cc3)c2=O)cc1	DT40 TDP1 CPT 10µM, TGFb SMAD3 inh inconclusive, DT40 TDP1 no CPT 10µM
C[C@@H](c1ccccc1)N1Cc2ccccc2Oc2cc(Br)ccc2S1(=O)=O	DT40 TDP1 CPT inconclusive, TGFb SMAD3 inh inconclusive
O=C(Cn1ccn(-c2ccc(F)c(F)c2)c(=O)c1=O)c1ccc(F)cc1	none (no result: IL-1B inflam inh)
CN(C)/C=C(\C#N)c1nc2ccccc2[nH]1	DT40 TDP1 no CPT inconclusive
Cc1ccccc1-c1nn2c(-c3ccccc3)nnc2s1	none
CCCSc1ccc([C@@H]2[C@@H]3C(=O)N(CC)C(=O)[C@@H]3[C@]3(C(=O)OC)CCCCN23)cc1	DT40 TDP1 CPT 18µM, TGFb SMAD3 inh inconclusive, DT40 TDP1 no CPT 21µM
Cc1ccccc1N(C(=O)Cn1nnc(-c2cccs2)n1)C(C(=O)NCCC(C)C)c1ccco1 (centres undefined)	IL-1B inflam inh -51, DT40 TDP1 CPT inconclusive, TGFb SMAD3 inh inconclusive, DT40 TDP1 no CPT inconclusive
CC(C)=CCC/C(C)=C/CNC(=O)CC1C[C@H](C(=O)N2CCCCC2)[C@@]2(C)c3[nH]c4ccccc4c3CCN2C1=O (some centres undefined)	DT40 TDP1 CPT 21µM, DT40 TDP1 no CPT 13µM
Cn1c(N/N=C/c2c[nH]c3ccccc23)nc2ccccc21	IL-1B inflam inh -98.2, DT40 TDP1 CPT inconclusive, TGFb SMAD3 inh inconclusive, DT40 TDP1 no CPT inconclusive
COCCNC(=O)/C(C#N)=C/c1ccc(-c2ccc(S(=O)(=O)N3CCOCC3)cc2)o1	DT40 TDP1 CPT inconclusive, DT40 TDP1 no CPT inconclusive
Cc1ccc2ccc(C(Nc3cccc(C(F)(F)F)c3)c3cccnc3)c(O)c2n1 (centres undefined)	DT40 TDP1 CPT inconclusive, DT40 TDP1 no CPT inconclusive
CCN(CC)C(=O)[C@H]1CC(CC(=O)NC/C=C(\C)CCC=C(C)C)C(=O)N2CCc3c([nH]c4ccc(OC)cc34)[C@]12C (some centres undefined)	IL-1B inflam inh -78, DT40 TDP1 CPT inconclusive, TGFb SMAD3 inh 11µM, DT40 TDP1 no CPT inconclusive
COc1ccc(CCN2C(=S)NC3CC2(C)Oc2ccc([N+](=O)[O-])cc23)cc1OC (centres undefined)	DT40 TDP1 CPT 10µM, DT40 TDP1 no CPT 15µM
O=C(NCCN1CCN(c2ccccc2)CC1)c1cccn2c(=O)c3ccccc3nc12	DT40 TDP1 CPT inconclusive, DT40 TDP1 no CPT 18.4µM
CCOC(=O)C1CCN(C(=O)c2cccc(N3C(=O)NC4CC3(C)Oc3ccc(C)cc34)c2)CC1 (centres undefined)	DT40 TDP1 CPT inconclusive
Cc1c(CN2CCOc3c(cc(-c4ncc(C(F)(F)F)cc4Cl)cc3OCC3CCCO3)C2)cnn1C (centres undefined)	none (no result: IL-1B inflam inh, TGFb SMAD3 inh, TDP1 block, HepG2 viability)
Cc1cccc(N(C)C(=O)c2coc(=O)c3ccccc23)c1	none
O=C(COC(=O)c1ccccc1)Nc1cccc(S(=O)(=O)NC2=NCCCCC2)c1	none
COc1cc(C(C[N+](=O)[O-])c2c(C)[nH]c3ccccc23)ccc1O (centres undefined)	TGFb SMAD3 inh inconclusive
CC(=O)c1cccc(Nc2ncnc3ccc(Br)cc23)c1	DT40 TDP1 CPT 16µM, DT40 TDP1 no CPT 21µM (no result: TDP1 block)
COc1cc(CNc2ccccc2)c([N+](=O)[O-])cc1OC	DT40 TDP1 CPT inconclusive (no result: TDP1 block)
CCC(=O)N1c2ccccc2CC1C(=O)NCc1ccccc1C (centres undefined)	TGFb SMAD3 inh inconclusive (no result: IL-1B inflam inh)
COc1cc2c(cc1OC)C(C)N(C(=O)c1ccc(C)o1)CC2 (centres undefined)	DT40 TDP1 CPT 26µM, DT40 TDP1 no CPT 21µM (no result: TDP1 block)
O=C(NC1CCN(Cc2ccccc2)CC1)C1CCN(S(=O)(=O)c2cccc3cccnc23)CC1	DT40 TDP1 CPT 18µM, DT40 TDP1 no CPT 15µM
CCc1nn(CC(=O)NCc2cccc(OC)c2)c(=O)c2cc3cc(F)ccc3n12	DT40 TDP1 CPT inconclusive (no result: IL-1B inflam inh)
CCOC(=O)C1=CN(Cc2cccc(F)c2)S(=O)(=O)N(C)C1c1ccc2ccccc2c1 (centres undefined)	DT40 TDP1 no CPT inconclusive
Clc1ccc(-c2cnc3n2CCCCC3)cc1	IL-1B inflam inh inconclusive, DT40 TDP1 CPT 15µM, DT40 TDP1 no CPT 9.2µM
N#Cc1nc(-c2ccc(OCc3ccccc3Cl)cc2)oc1N1CCCCCC1	DT40 TDP1 CPT inconclusive, DT40 TDP1 no CPT 11.2µM (no result: IL-1B inflam inh)
CCOC(=O)C1CCN(Cc2cc(Cl)c3ccccc3c2O)CC1	DT40 TDP1 CPT 18µM, TGFb SMAD3 inh inconclusive, DT40 TDP1 no CPT inconclusive
Cc1ccc(Cl)cc1-c1ccc(C=Nc2ccc(N3CCOCC3)cc2)o1	DT40 TDP1 CPT inconclusive, TGFb SMAD3 inh 11.2µM, DT40 TDP1 no CPT inconclusive
Cc1csc(SCC(=O)Nc2cc(S(=O)(=O)N(C)C)ccc2C)n1	none
O=C(Nc1cccc(C(F)(F)F)c1)N1CC2CCCN2c2ccccc21 (centres undefined)	DT40 TDP1 CPT inconclusive, TGFb SMAD3 inh inconclusive, DT40 TDP1 no CPT inconclusive (no result: IL-1B inflam inh)
